{"source": "PubChem BioAssay (NCI)", "note": "This is part of a sample that, as a whole, favours compounds with a hit. Of some 83,000 tested, about 20% had one in any assay.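 Treatment: one concentration, 48 hours, 96-well format. Scoring: percent growth, with anything below 10 considered active.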 A number with no mark means an inactive call. The source made the active and inactive calls.", "data": [{"system": "HL-60(TB) leukemia", "assay": "NCI-60 one-dose screen, 48 h (100 = growth as untreated, 0 = no growth, -100 = all killed)", "conditions": "10 µM unless noted", "values": [{"smiles": "COc1ccc2nc(NC(=O)Nc3c(F)cccc3F)sc2c1", "growth": "79.1%"}, {"smiles": "C#Cc1cccc(Nc2ncnc3cc(NC(=O)CCl)ccc23)c1", "growth": "-41.3% (active)"}, {"smiles": "CCCc1cccc(CCC)c1NC(=O)Nc1cc(Cl)cc(Cl)c1", "growth": "101%"}, {"smiles": "O=C1CN(c2ccccc2)C(=O)C1C(=O)Nc1ccc(Cl)c(Cl)c1", "note": "(centres undefined)", "growth": "7.75% [100 µM] (active)"}, {"smiles": "O=CN1N=C(c2ccc(Nc3ccnc4cc(Cl)ccc34)cc2)CC1c1ccccc1", "note": "(centres undefined)", "growth": "-25.8% (active)"}, {"smiles": "COc1ccc(N)c(N)c1", "growth": "84.9%"}, {"smiles": "N#C/C(=C\\c1ccc(-c2ccc(Cl)cc2)o1)c1ccc(Cl)cc1", "growth": "96.1%"}, {"smiles": "Cc1csc(Nc2nc(-c3ccc(Cl)cc3)nc(C(Cl)(Cl)Cl)n2)n1", "growth": "69.3%"}, {"smiles": "Cn1cc(NC(=O)Nc2cc(C(=O)O)n(C)c2)cc1C(=O)O", "growth": "90.1%"}, {"smiles": "CN(C)CCCCNc1ccc(NCCCCN(C)C)c2c1C(=O)c1c(O)ccc(O)c1C2=O", "growth": "24.6%"}, {"smiles": "COc1ccc(C/C(C)=C(\\c2ccc(OCCN3CCCCCC3)cc2)c2ccc(OC(=O)C3CCCCC3)cc2)cc1", "growth": "17.1%"}, {"smiles": "COC(=O)[C@]12CC[C@@H](C)[C@H](C)[C@@H]1C1=CC[C@@H]3[C@@]4(C)C[C@@H](O)[C@H](O)[C@@](C)(CO)C4=CC[C@@]3(C)[C@]1(C)CC2", "growth": "-28% (active)"}, {"smiles": "CN(C)c1ccc(Nc2c3ccccc3nc3cc(NC(=O)CCN4CCCC4)ccc23)cc1", "growth": "-57.9% (active)"}, {"smiles": "COc1cccc(-c2cnco2)c1OCc1c(C)c(COc2c(OC)cccc2-c2cnco2)c(C)c(COc2c(OC)cccc2-c2cnco2)c1C", "growth": "76.4%"}, {"smiles": "CCOC(=O)c1cc2oc(/C=C/c3cc(=O)c4cc(Cl)ccc4o3)cc2[nH]1", "growth": "93%"}, {"smiles": "c1cncc(-c2nc3ccccc3[nH]2)c1", "growth": "94.8%"}, {"smiles": "CCCCCCCCCCCCC[N+](C)(C)Cc1ccccc1", "growth": "-56.7% (active)"}, {"smiles": "COc1cc2c(cc1O)CC[C@@H]1[C@@H]2CC[C@]2(C)[C@@H](OCCCN(C)C)CC[C@@H]12", "growth": "-48.5% (active)"}, {"smiles": "N/C(=N\\C(N)=N\\c1nc2ccccc2s1)c1cccc(Cl)c1", "growth": "19.7%"}, {"smiles": "O=C(Nc1ccccc1O)c1ccc(CNC(=O)c2ccsc2Nc2ccnc(C(F)(F)F)c2)cc1", "growth": "7.44% (active)"}, {"smiles": "O=[N+]([O-])c1ccc(Oc2cccc3c(Oc4ccc([N+](=O)[O-])cc4[N+](=O)[O-])cccc23)c([N+](=O)[O-])c1", "growth": "99.9%"}, {"smiles": "Cc1nn(-c2ccccc2)nc1C(=O)Nc1ccccc1C(=O)NCC1CC1", "growth": "95.8%"}, {"smiles": "O=C(O)c1cn(C2CC2)c2cc(N3CCN(C(=O)N/N=C/c4cccc5ccccc45)CC3)c(F)cc2c1=O", "growth": "97.8%"}, {"smiles": "C=C(C)COC(=O)c1ccccc1C(=O)OCC1(C)CO1", "note": "(centres undefined)", "growth": "133%"}, {"smiles": "CNC(=O)c1cc(Oc2ccc(NC(=O)Nc3ccc(Cl)c(C(F)(F)F)c3)c(F)c2)ccn1", "growth": "-17.4% (active)"}, {"smiles": "Nc1ccc([N+](=O)[O-])cc1N=C/C=C/c1ccccc1", "growth": "9.14% (active)"}, {"smiles": "Cc1cccc(N=Nc2cccc(C)c2)c1", "growth": "125%"}, {"smiles": "CCCCCCCCCCCC1=NC(C)(C)CN1C(C)(C)CO", "growth": "58.3%"}, {"smiles": "c1ccc(-c2[nH]c3ccccc3c2-c2ccccc2)cc1", "growth": "78.7%"}, {"smiles": "C1CCN(c2nc(N3CCCCC3)nc(N3CCOCC3)n2)CC1", "growth": "112%"}, {"smiles": "CC(C)(C)c1ccc(S(=O)(=O)Oc2ccc(-c3sc4cc(OS(=O)(=O)c5ccc(C(C)(C)C)cc5)ccc4c3C(=O)c3ccc(OCCN4CCCCC4)cc3)cc2)cc1", "growth": "95.3%"}, {"smiles": "Clc1ccc2nc(CI)c(CI)nc2c1", "growth": "2.82% (active)"}, {"smiles": "O=C1/C(=C/c2ccc([N+](=O)[O-])s2)Oc2ccccc21", "growth": "-7.99% (active)"}, {"smiles": "Cc1ccc(Cc2c(C=O)nc(N)[nH]c2=O)c2ccccc12", "growth": "36.1%"}, {"smiles": "CC(O)Cc1c[nH]c(=O)[nH]c1=O", "note": "(centres undefined)", "growth": "103%"}, {"smiles": "COc1ccc(-c2cn[nH]c2-c2cc(OC)c(OC)c(OC)c2)cc1OCc1ccccc1", "growth": "20.4%"}, {"smiles": "O=C(/C=C/c1ccccc1)c1c[nH]c2ccccc2c1=O", "growth": "-12.9% (active)"}, {"smiles": "O=C(c1ccccc1)c1c(/C=C/c2ccc(Cl)cc2)nc2ccccc2c1/C=C/c1cccs1", "growth": "102%"}, {"smiles": "Cc1cc(=O)oc2cc(OC(=O)CN3CCN(C)CC3)ccc12", "growth": "122%"}]}]}
